Assay outcomes deposited in PubChem by National Center for Advancing Translational Sciences (NCATS).
ERG Ets-DNA blk: blocks human ERG Ets domain binding to DNA. P11308. fluorescence polarization, His-ERG Ets domain / labelled DNA. Potency, µM (doses to about 76.9 µM), inactives show at the highest dose FP activity, negative = inhibition, hits mostly inhibitors. hit rate 0.028% among 370,000. AID 624246; active means well fitted inhibition curve with a large enough effect in the polarisation, with a control signal flat; inconclusive means small, poorly fitted or top-dose-only effect, or effect the other way, or a change in a side signal; inactive means no such curve, though single readings can be large or run the other way; the % refers to the polarisation;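 further: polarization taken with two DNA probes labelled with fluorescein and Texas red; % of control where 0% means no effect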
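His-tagged ERG Ets domain (1 uM in the protein solution; 300mM KCl, 50mM Tris-HCl, 1mM EDTA, 1mM DTT, pH 7.5) received compound, then a probe mix of 5 nM fluorescein-DNA and 100nM Texas-615-DNA. Fluorescence polarization was read for both dyes.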
TRb SRC2 PPI: inhibitors of human thyroid hormone receptor beta-SRC2 interaction | TRbeta-SRC2 peptide binding, fluorescence polarization; receptor liganded with 1 µM T3 | P10828 | Potency, µM (series often up to 106 µM), without a hit: at the top dose activity change, negative = inhibition, most hits filed as inhibitors | AID 1469 | hit rate 0.065% among 280,000;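 further: plate controls were bound peptide for no effect and peptide without receptor for full effect; nearly all actives have a fitted effect of over 50% in size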
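Decrease in fluorescence polarization of 20 nM Texas Red SRC2 coactivator peptide flagged inhibition of its binding to 0.6 uM TRb LBD; 1 uM T3 included, incubation 5 hr, ex 555/em 632 nm.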
RGS12 GoLoco inh: RGS12 GoLoco-Gai1 interaction inhibition; P63096; Gai1:RGS12 GoLoco peptide FP, rhodamine, 10 min; Potency, µM (titrated, usually from 61.6 µM), for inactives: top-dose activity, negative = inhibition, actives largely listed as inhibitors; hit rate 0.44% among 230,000; AID 880; active means well fitted inhibition curve with a large enough effect, not every such curve was filed as active; inactive means no such curve, though single readings can be large or run the other way; further: on the % scale 0 is the no-effect control and ±100 the full control effect; nearly all actives have a fitted effect of over 30% in size
TexasRed fluor: alters Texas Red total fluorescence, flagging assay interference | hit rate 0.29% among 280,000 | TRb/SRC2 Texas Red total fluorescence interference | Potency, µM (top dose mostly 106 µM), for inactives: at the top dose fluorescence change, negative = quenching; active means well fitted curve in either direction with a large enough effect; inconclusive means small, poorly fitted or top-dose-only effect; further: on the % scale 0 is the no-effect control and ±100 the full control effect
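Human TRβ ligand-binding domain (0.6 uM) and Texas Red SRC2 peptide (20 nM) in Tris buffer with 1 uM T3 and 5% DMSO were incubated with pinned compound for 5 hr at ambient temperature. Total fluorescence was computed as S + 2P (555/632 nm).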
BLM helicase inh: blocks DNA unwinding by human BLM helicase; Potency, µM (doses to about 56.1 µM), inactives show at the highest dose activity change, negative = inhibition, hits mostly inhibitors; hit rate 0.2% among 350,000; recombinant BLM DNA unwinding, fluorescence dequenching; AID 2528; P54132;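 further: plate controls were vehicle for no effect and no enzyme for full effect; nearly all actives have a fitted effect of over 35% in size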
RECQ1 inh-1: inhibitors of human RECQ1 DNA helicase; RECQ1 DNA unwinding, red fluorescence kinetic read; AID 2549; hit rate 0.54% among 240,000; P46063; Potency, µM (doses to about 57.3 µM), for inactives: top-dose activity, negative = inhibition, most hits filed as inhibitors;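 further: plate controls were vehicle for no effect and no enzyme for full effect; nearly all actives have a fitted effect of over 30% in size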
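RECQ1T1 50 nM; forked duplex (20 bp + 30-nt ss tails) 200 nM, ATP 2 mM final; pH 8.0, 2 mM MgCl2, 2.5 ug/ml poly(dI-dC); 15 min compound preincubation; discontinuous kinetic read over 2 h at RT.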
RECQ1 conf: confirmation of human RECQ1 helicase inhibitors; shares compounds with RECQ1 inh-1; RECQ1 helicase DNA unwinding, fluorescence; Potency, µM (top dose mostly 229 µM), without a hit: at the top dose activity change, negative = inhibition, usual class: inhibitors; hit rate 28% among 610; further: on the % scale 0 is the no-effect control and ±100 the full control effect; nearly all actives have a fitted effect of over 45% in size
RECQ1 ADP FP: counter-screen for RECQ1 inhibitors: ADP displacement; shares compounds with RECQ1 inh-1; ADP fluorescence polarization displacement counterscreen; Potency, µM (highest dose often 228 µM), for the others: at the top dose activity change, negative = inhibition, hits mostly inhibitors; hit rate 27% among 530; AID 2711; further: on the % scale 0 is the no-effect control and ±100 the full control effect; nearly all actives have a fitted effect of over 45% in size
RECQ1 inh-2: confirmation of human RECQ1 helicase inhibitors | recombinant RECQ1 DNA unwinding, red fluorescence | shares compounds with RECQ1 inh-1 | hit rate 15% among 1,100 | Potency, µM (top dose mostly 119 µM), without a hit: at the highest dose activity, negative = inhibition, most hits filed as inhibitors; further: on the % scale 0 is the no-effect control and ±100 the full control effect; nearly all actives have a fitted effect of over 50% in size
An asterisk follows results filed as active; i = inactive; ? = inconclusive; nt = not tested or not shown; [ ] = another dose, or the depositor's remark. In the library only some 0.71% were active in any assay of this set; here they are far more common. Unless noted, the call rests on the fitted dose curve; in most records, active means well fitted curve in the direction sought with a large enough effect; inconclusive means small, poorly fitted or top-dose-only effect, or another doubt; inactive means no such curve, though single readings can be large; an effect the other way counts as inactive or inconclusive. Potency means the concentration at half of the fitted maximal effect.

SMILES	ERG Ets-DNA blk	TRb SRC2 PPI	RGS12 GoLoco inh	TexasRed fluor	BLM helicase inh	RECQ1 inh-1	RECQ1 inh-2	others
CC(C)=CCC/C(C)=C/CO/N=C1/C[C@@H](O)[C@@H](O)[C@@H]2[C@@H]3C(=O)N([C@@H](C)c4ccccc4)C(=O)[C@H]3CC[C@@H]12	nt	-3%[11.2 µM]	nt	2%[11.2 µM]	-5%[12.4 µM]	12%[11.5 µM]	nt
COC(=O)c1ccccc1NC(=O)c1ccc(CN2CC(=O)N3CCCCC3C2=O)cc1 (configuration not stated)	3%	-6%	nt	3%	-2%	nt	nt
CCCN1C(=O)/C(=C/C=C2\N(CC)c3ccccc3C2(C)C)SC1=S	84%	13%	-61%	5%	-5%	i	nt
C/C(=N\NC(=O)Cc1cccn1C)c1ccco1	-2%	2%	-7%	-1%	-7%	?	nt
CCOc1cccc(=O)c2c(C)n(C)c(C)c12	0%	-6%	-11%	-7%	-23%	?	-3%
CCCCCCCCCCCCCC[C@@H](O)[C@@H](O)[C@H](CO)NC(C)=O	nt	0%	nt	-28%	-7%	i	nt
COc1ccc2c(C(=O)CN3CCN(c4ccccc4)CC3)c[nH]c2c1	11%	0%	69%	-4%	-2%	?	-18%
Clc1ccccc1-c1nnc2sc(C3COc4ccccc4O3)nn12 (configuration not stated)	-3%	-5%	6%	0%	-8%	4.5µM*	-19%	RECQ1 conf=-13%[114 µM];RECQ1 ADP FP=?
CC1CCCCC1NC(=O)COC(=O)c1c2c(nc3ccccc13)/C(=C/c1ccco1)CC2 (configuration not stated)	8%	-2%	26%	?	?	13µM*	?	RECQ1 conf=1%[114 µM]
Cc1ccc(S(=O)(=O)N2CN(Cc3ccco3)c3nc4ccccc4nc32)cc1	3%	0%	nt	-3%	-8%	-6%	nt
COc1ccccc1NC(=O)Cc1noc(CSc2cc(C)c3ccccc3n2)n1	-1%	-20%	8%	2%	-9%	?	-16%
Cc1ccc(S(=O)(=O)N2CCc3ccccc3C2CN2C(=O)c3ccccc3C2=O)cc1 (configuration not stated)	-1%	5%	0%	-2%	-9%	32µM*	-13%
COc1ccc(S(=O)(=O)NCCCCC(=O)O)cc1C(=O)O	5%	-8%	4%	-2%	3%	-7%	nt
O=C1C(C2=NC(C(=O)O)C3C(=O)N(c4ccccc4)C(=O)C23)=C(O)c2ccccc21 (configuration not stated)	-6%	-6%	1%	1%	-1%	-3%	nt	RECQ1 conf=15%;RECQ1 ADP FP=?
Cc1cc(=O)[nH]c(SCC(=O)Nc2ccc(C(=O)O)cc2)n1	nt	-17%	11%	-2%	4%	-1%	nt
Cc1ccc(Nc2nc(N)c([N+](=O)[O-])c(NCc3ccco3)n2)cc1C	-16%	6%	10%	-3%	?	35µM*	50µM*
O=C(Nc1ccc(-n2nncc2-c2ccco2)cc1)c1cc2ccccc2oc1=O	0%	3%	9%	-25%	-18%	6.3µM*	?	RECQ1 conf=4.5µM*;RECQ1 ADP FP=4%[91.9 µM]
O=C(O)CCSc1nnc(COc2ccc([N+](=O)[O-])cc2)n1-c1ccccc1	5%	6%	22%	-1%	-4%	-1%	nt	RECQ1 conf=0%;RECQ1 ADP FP=2%
Cc1ccc(OCC(=O)N/N=C/C=C/c2ccco2)cc1	-4%	-1%	22%	-2%	-23%	8.9µM*	nt	RECQ1 conf=?;RECQ1 ADP FP=?
O=C(O)CCCN1C(=O)/C(=C/C=C/c2ccco2)SC1=S	57%	-7%	35%	0%	8%	-5%	nt
COC(=O)c1c(C(=O)OC)c2cccc3cc(-c4ccccc4)c4ccc1c4n32	0%	-19%	18µM*	-2%	-13%	4µM*	?
CCOc1cccc2oc(-c3ccccc3Cl)cc(=O)c12	nt	1%	3%[88.7 µM]	1%	-7%[75.6 µM]	-15%[81.1 µM]	nt
COCCOC(=O)c1c(NC(=O)CN2CCc3ccccc32)sc(C(N)=O)c1C	8%	4%	22%	0%	1%	20µM*	-8%
COc1cccc2c1NC(C(=O)O)C1CC=CC21 (configuration not stated)	11%	-19%	19%	?	16µM*	8.9µM*	?
Cc1nnc2ccc(-c3ccc(NC(=O)Cc4cccs4)cc3)nn12	0%	5%	19%	-12%	-12%	32µM*	-29%
SMILES	ERG Ets-DNA blk	TRb SRC2 PPI	RGS12 GoLoco inh	TexasRed fluor	BLM helicase inh	RECQ1 inh-1	RECQ1 inh-2	others
Cc1ccc(NC(=O)Cn2c(=O)n(-c3ccc(C)cc3)c(=O)c3c2cnn3C)cc1	0%	-3%	nt	-1%	-3%	nt	nt
CCCCCn1c(C)c2c(OCC)cccc(=O)c2c1C	-8%	-2%	10%	0%	-12%	32µM*	-11%
CC(=O)OC1CCC2C3CCc4cc(O)ccc4C3CCC12C (configuration not stated)	0%	12%	54%	-2%	2%	16µM*	nt	RECQ1 conf=9%;RECQ1 ADP FP=8.9µM*
CCc1ccc(-n2nnnc2SCC(=O)Nc2ccc(NC(C)=O)cc2)cc1	-23%	nt	nt	nt	0%	nt	nt
CSC1=NSC2=NC(=O)/C(=C\c3coc4ccccc4c3=O)C(=N)N12	nt	21%	29%	-17%	-12%	-3%	nt
Cc1ccc(OCC(O)CNC(=O)c2ccccc2C(=O)O)cc1 (configuration not stated)	-7%	1%	6%	-3%	-2%	-2%	nt	RECQ1 conf=4%;RECQ1 ADP FP=-3%
Cc1cc(C)cc(SCc2noc(C(=O)NCC3CCCO3)c2C(=O)O)c1 (configuration not stated)	8%	-11%	1%	-5%	-2%	-8%	nt	RECQ1 conf=10%;RECQ1 ADP FP=?
COc1ccccc1NC(=S)NC(=O)/C=C/c1ccco1	9%	-9%[53 µM]	14%	-3%[53 µM]	-19%	?	?
COC(=O)C1=C(C)N(Cc2ccccc2)[C@]23O[C@](C(=O)OC)(C(=O)N2C1c1ccccc1)C(C(=O)OC)=C3C(=O)OC (some centres not stated)	nt	-3%[11.2 µM]	nt	-1%[11.2 µM]	-1%[12.4 µM]	18%[11.5 µM]	nt
